Assay results from the supplement of paper PMC13380429.
A number with no mark means an inactive call.

Tested on: Vero E6 infected with SARS-CoV-2
Test: inhibition of SARS-CoV-2 cytopathic effect; higher = more antiviral protection, active = above 15
Conditions: 48 h

Row | SMILES | inhibition of SARS-CoV-2 cytopathic effect (1 nM) [%] | inhibition of SARS-CoV-2 cytopathic effect (8.33 nM) [%] | inhibition of SARS-CoV-2 cytopathic effect (100 nM) [%] | inhibition of SARS-CoV-2 cytopathic effect (833.33 nM) [%] | inhibition of SARS-CoV-2 cytopathic effect (10000 nM)
1 | CC(C)n1cnc2c(NCCc3ccc(O)cc3)nc(-c3csc4ccccc34)nc21 [stemregenin-1] | 1.26 | 0.69 | 1.35 | -0.07 | 18.1% (active)
2 | CN(C)CCOC1=Cc2ccccc2Sc2ccc(Cl)cc21 [zotepine] | 3.4 | 2.96 | 4.34 | 0.16 | -3.52%
3 | NC(Cc1ccc(I)cc1)C(=O)O (stereo in doubt) [4-iodo-L-phenylalanine] | 0.62 | -0.66 | 0.54 | 0.32 | -0.26%
4 | CCCN[C@H]1CCc2nc(N)sc2C1 [pramipexole] | -2.43 | -0.27 | -3.37 | -2.16 | -1.54%
5 | C=C(C)[C@@H]1CC[C@]2(C(=O)O)CC[C@]3(C)[C@H](CC[C@@H]4[C@@]5(C)CC[C@H](OC(=O)CC(C)(C)C(=O)O)C(C)(C)[C@@H]5CC[C@]43C)[C@@H]12 [bevirimat-dimeglumine] | -1.52 | 0.9 | 2.72 | 0.6 | -0.27%
6 | CCC(C)(C)c1ccc(CC(C)CN2C[C@@H](C)O[C@@H](C)C2)cc1 (stereo not given in full) [amorolfine] | 1.24 | 0.11 | 1.63 | 3.07 | 1.19%
7 | O=C(/C=C/c1ccc(O)c(O)c1)O[C@@H]1C[C@](O)(C(=O)O)C[C@@H](O)[C@H]1O [chlorogenic-acid] | -0.66 | 1.67 | 1.61 | -0.18 | -0.05%
8 | CCCCCCCCCCC(=O)O[C@H]1CC[C@H]2[C@@H]3CCC4=CC(=O)CC[C@]4(C)[C@H]3CC[C@]12C [Testosterone (undecanoate)] | 1.81 | 0.82 | 0.37 | 0.31 | 0.21%
9 | CN1[C@@H]2CC[C@H]1C[C@@H](OC(c1ccc(F)cc1)c1ccc(F)cc1)C2 [3-alpha-bis-(4-fluorophenyl)-methoxytropane] | 0.13 | 1.33 | -2.46 | -1.34 | -5.09%
10 | CCCCCCc1ccc(O)cc1O.Nc1c2ccccc2nc2ccccc12 [acrisorcin] | 1.59 | 2.93 | 1.22 | 3.53 | -18.5%
11 | CC(C)n1nc(-c2cc3cc(O)ccc3[nH]2)c2c(N)ncnc21 | 1.52 | 2.09 | 1.4 | 2.07 | -1.69%
